Test results taken from PubChem BioAssay AID1851 (National Center for Advancing Translational Sciences (NCATS), 2009).
The campaign covered roughly 16,000 compounds. About 5,100 (32%) were called active. Another 25% or so got no clear call; they are omitted. This is one part of the list. A number with no mark means an inactive call. Calls follow the shape of the dose curve; as a rule, active = well fitted curve in the direction sought with a large enough effect; inconclusive = small, poorly fitted or top-dose-only effect, or effect the other way; inactive = no such curve, though single readings can be large or run the other way.

molecular target: Cytochrome P450 3A4 (Homo sapiens) (UniProt P08684); test: Cytochrome panel assay with activity outcomes; details: recombinant CYP, pro-luciferin dealkylation, luminescence, p450-cyp3a4; series mostly up to 57.1 µM; activity, negative = inhibition: at the top concentration
Sequence (P08684 whole entry, looked up): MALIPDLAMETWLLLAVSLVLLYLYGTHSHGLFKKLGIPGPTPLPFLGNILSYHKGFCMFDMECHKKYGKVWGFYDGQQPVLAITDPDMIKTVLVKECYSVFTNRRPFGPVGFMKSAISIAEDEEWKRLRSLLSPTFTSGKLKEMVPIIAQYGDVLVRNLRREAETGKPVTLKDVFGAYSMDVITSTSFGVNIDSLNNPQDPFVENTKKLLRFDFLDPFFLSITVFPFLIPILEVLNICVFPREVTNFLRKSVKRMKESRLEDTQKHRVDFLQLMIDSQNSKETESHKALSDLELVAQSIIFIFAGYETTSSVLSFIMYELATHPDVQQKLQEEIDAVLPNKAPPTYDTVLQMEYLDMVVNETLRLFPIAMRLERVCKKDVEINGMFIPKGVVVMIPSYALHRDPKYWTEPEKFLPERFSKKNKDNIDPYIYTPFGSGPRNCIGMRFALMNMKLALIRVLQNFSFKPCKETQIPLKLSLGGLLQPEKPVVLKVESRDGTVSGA
% is scaled to controls: 0 for no effect and ±100 for the full control effect.

| Compound | activity, negative = inhibition | AC50 |
| --- | --- | --- |
| O=C(CSc1nnc(CNc2ccccc2)o1)N1CCCc2ccccc21 |  | 8.91 µM (active) |
| Cc1ccc(C)c(S(=O)(=O)NCc2ccc(C(=O)N3CCC(Cc4ccccc4)CC3)cc2)c1 |  | 2.24 µM (active) |
| O=C(NC1CCCCC1)C(Cc1ccccc1)N1C(=O)C2C3CCC(C3)C2C1=O (stereo not given) |  | 8.91 µM (active) |
| CCOC(=O)c1nnn(-c2nonc2N)c1-c1ccc(C)cc1 | -14.1% [at 2.29 µM] |  |
| CCOC(=O)Cc1c(C)nc2c(C#N)c[nH]n2c1=O | -0.582% |  |
| COc1ccc(CNc2ncncc2-c2ccccc2OC)c(OC)c1 |  | 0.316 µM (active) |
| O=C1C=C(NCCN2CCOCC2)CC(c2ccccc2)C1 (stereo not given) | -22.3% |  |
| CC(C)(C)N1C(=O)[C@H]2[C@H]3[C@H](O)[C@H](O)C/C(=N/NC(=O)OCc4ccccc4)[C@H]3CC[C@@H]2C1=O | -22.6% [at 11.4 µM] |  |
| COc1ccc2[nH]cc(CCNc3ncnc4ccc(-c5ccccc5C#N)cc34)c2c1 |  | 2 µM (active) |
| Cc1ccc(-n2c(-c3cc(C)n(C)n3)n[nH]c2=S)cc1 |  | 14.1 µM (active) |
| O=C(Nc1cnc2ccccc2c1)c1cccc(-n2cnnn2)c1 | 20.1% |  |
| Cc1ccc(C(=O)NC(=S)Nc2cc(C(F)(F)F)ccc2Cl)cc1 | 0.666% |  |
| CCOC(=O)c1ccc(NC(=O)C(=O)NCC2CCCO2)cc1 (stereo not given) | 25.4% |  |
| CCN(CC)C[C@@H](O)c1ccc2ccc3ccccc3c2c1 | -25.1% [at 11.4 µM] |  |
| CCN(CC)c1ccc(/C=C/c2nc3ccccc3s2)cc1 |  | 11.2 µM (active) |
| CC(=O)C1=NOC(CNC(=O)c2c(-c3ccccc3Cl)noc2C)C1 (stereo not given) |  | 15.8 µM (active) |
| Cc1ccc(C(=O)Oc2cc(C)n(C)c(=O)c2)cc1 | -2.99% |  |
| O=C(c1ccc(Cl)c(Cl)c1)c1cc(-c2ccccn2)c(N2CCOCC2)s1 |  | 14.1 µM (active) |
| Cc1ccc(-c2ncccc2OC(=O)C23CC4CC(CC(C4)C2)C3)cc1 | -12.5% [at 2.29 µM] |  |
| O=C(NNC(=S)Nc1ccccc1)C1CC1 | -8.39% |  |
| COC(=O)c1ccc(C2C(Oc3ccccc3)C(=O)N2CCc2ccc(OC)c(OC)c2)cc1 (stereo not given) |  | 2.82 µM (active) |
| COc1ccc(C(=O)N2CCC3(CCN(Cc4ccncc4)CC3)CC2)cc1 |  | 15.8 µM (active) |
| CN1CCCC2(CCN(C(=O)c3cccn3C)CC2)C1 | -7.48% |  |
| Cc1ccc(Sc2cc(Cl)nc(N)n2)cc1 | -5.02% |  |
| O=S(=O)(c1cccc2cnccc12)N1CCNCC1 |  | 12.6 µM (active) |
| CCC(C)[C@H](NC(=O)Nc1ccc(Oc2ccccc2)cc1)C(=O)O (stereo not given in full) | -4.13% |  |
| CSC(=NC#N)N1CCN(c2ccc(Cl)cc2)CC1 | 22.3% |  |
| O=C(c1cnccn1)N1CCC[C@@]2(CCN(Cc3ccncc3)C2)C1 |  | 15.8 µM (active) |
| Brc1ccc2cccnc2c1 | 25.9% |  |
| O=C(CC(=O)NN=C1CCCC1)NCCc1ccccc1 | 4.31% [at 2.29 µM] |  |
